# In the supplement of paper PMC10037445:
# Over roughly 2,900 compounds, “IRF Lucia reporter activity, fold change vs agonist alone” has its median near 0.9; the highest 2% begin near 2.8. Many of the other results were omitted from the sample, so the highest values are more common in it than they were.
# Tests used:
# RAW-Dual [1] = experiment: IRF Lucia reporter activity, fold change vs agonist alone; cytotoxicity flag (confluency mask): not cytotoxic; higher = enhanced IRF activity
# Summary of the method: (§1)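 After 50 nL of library stock was delivered by pin tool to RAW-Dual macrophages (50,000 cells/well, DMEM, 384-well plates), a PRR agonist was added 1 h later and the plates were kept at 37 °C, 5% CO2. Twenty hours later, IRF was read from supernatant by QuantiLuc luminescence and NF-κB by QuantiBlue absorbance at 620 nm. Reporter activity is stated as fold change over agonist-alone wells. Wells with IncuCyte confluency under 70% of agonist controls in both mask sets were counted as cytotoxic.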
# RAW-Dual [2] = experiment: IRF Lucia reporter activity, fold change vs agonist alone; higher = enhanced IRF activity; conditions: library stock concentration (final ~1000-fold dilution): 10 mM, agonist: MPLA (TLR4) […]
# Summary of the method: as §1
# RAW-Dual [3] = experiment: IRF Lucia reporter activity, fold change vs agonist alone; cytotoxicity flag (confluency mask): cytotoxic (confluency <70% of control); higher = enhanced IRF activity
# Summary of the method: as §1
# [4] = agonist: 3'3'-cGAMP (STING) 10 ug/mL
# [5] = cytotoxicity flag (confluency mask): not cytotoxic
smiles,measurement,setting,value
CN1CCc2c(c3ccccc3n2Cc2ccccc2)C1.CN1CCc2c(c3ccccc3n2Cc2ccccc2)C1.O=S(=O)(O)c1cccc2c(S(=O)(=O)O)cccc12 (library stock concentration (final ~1000-fold dilution): 2 mM),IRF Lucia reporter activity,RAW-Dual [1]; [4],1.04
same,IRF Lucia reporter activity,RAW-Dual [1]; agonist: LPS (TLR4) 0.1 ug/mL,1
CN1CCc2c(c3ccccc3n2Cc2ccc(C(=O)NO)cc2)C1 (library stock concentration (final ~1000-fold dilution): 10 mM),IRF Lucia reporter activity,RAW-Dual [1]; [4],0.943
same,IRF Lucia reporter activity,RAW-Dual [1]; agonist: LPS (TLR4) 0.1 ug/mL,1.19
CN1CCc2c(c3ccccc3n2Cc2ccc(C(=O)NO)cc2)C1.Cl (library stock concentration (final ~1000-fold dilution): 10 mM),IRF Lucia reporter activity,RAW-Dual [1]; [4],1.18
same,IRF Lucia reporter activity,RAW-Dual [1]; agonist: LPS (TLR4) 0.1 ug/mL,4.79
CN1CCc2c(c3ccccc3n2Cc2ccc(C(=O)NO)cc2)C1.Cl,IRF Lucia reporter activity,RAW-Dual [2]; [5],5.65
COc1ccc(CC(=O)Nc2nc3c(s2)CCc2ccccc2-3)cc1OC (library stock concentration (final ~1000-fold dilution): 10 mM),IRF Lucia reporter activity,RAW-Dual [1]; [4],0.989
same,IRF Lucia reporter activity,RAW-Dual [1]; agonist: LPS (TLR4) 0.1 ug/mL,0.961
COc1cccc(C=NCCN=Cc2cccc(OC)c2[O-])c1[O-].[Cl-].[Mn+2],IRF Lucia reporter activity,RAW-Dual [2]; [5],0.946
COc1cccc(C=NCCN=Cc2cccc(OC)c2[O-])c1[O-].[Cl-].[Mn+2] (library stock concentration (final ~1000-fold dilution): 10 mM),IRF Lucia reporter activity,RAW-Dual [1]; [4],1.06
same,IRF Lucia reporter activity,RAW-Dual [1]; agonist: LPS (TLR4) 0.1 ug/mL,0.762
CCOc1cc(N2CCC(O)CC2)ccc1Nc1ncc2c(n1)N(C)c1ccccc1C(=O)N2C (library stock concentration (final ~1000-fold dilution): 10 mM),IRF Lucia reporter activity,RAW-Dual [1]; [4],0.518
same,IRF Lucia reporter activity,RAW-Dual [1]; agonist: LPS (TLR4) 0.1 ug/mL,0.253
Cc1nc(Nc2cnn(C3CCNCC3)c2)nc2c1N(C)C(=O)c1cc3ccccc3cc1N2C,IRF Lucia reporter activity,RAW-Dual [2]; cytotoxicity flag (confluency mask): cytotoxic (confluency <70% of control),3.71
CCOc1cc(N2CCC(O)CC2)ccc1Nc1ncc2c(n1)N(C)c1ccccc1C(=O)N2C,IRF Lucia reporter activity,RAW-Dual [2]; [5],0.32
CN1c2ccccc2C(=O)Nc2cnc(Nc3ccc(N4CCC(O)CC4)cc3)nc21 (library stock concentration (final ~1000-fold dilution): 10 mM),IRF Lucia reporter activity,RAW-Dual [1]; [4],0.137
same,IRF Lucia reporter activity,RAW-Dual [1]; agonist: LPS (TLR4) 0.1 ug/mL,0.438
Cc1nc(Nc2cnn(C3CCNCC3)c2)nc2c1N(C)C(=O)c1cc3ccccc3cc1N2C (library stock concentration (final ~1000-fold dilution): 10 mM),IRF Lucia reporter activity,RAW-Dual [3]; [4],1.96
same,IRF Lucia reporter activity,RAW-Dual [3]; agonist: LPS (TLR4) 0.1 ug/mL,3.05
CC(C)(C)CC1NC(C(=O)NC2CCC(O)CC2)C(c2cccc(Cl)c2F)C12C(=O)Nc1cc(Cl)ccc12 (configuration not stated) (library stock concentration (final ~1000-fold dilution): 10 mM),IRF Lucia reporter activity,RAW-Dual [3]; [4],0.342
same,IRF Lucia reporter activity,RAW-Dual [3]; agonist: LPS (TLR4) 0.1 ug/mL,3.33
COc1cc(C(=O)O)ccc1NC(=O)C1NC(CC(C)(C)C)C(C#N)(c2ccc(Cl)cc2F)C1c1cccc(Cl)c1F (configuration not stated),IRF Lucia reporter activity,RAW-Dual [2]; [5],0.67
COc1cc(C(=O)O)ccc1NC(=O)C1NC(CC(C)(C)C)C(C#N)(c2ccc(Cl)cc2F)C1c1cccc(Cl)c1F (configuration not stated) (library stock concentration (final ~1000-fold dilution): 10 mM),IRF Lucia reporter activity,RAW-Dual [1]; [4],0.62
same,IRF Lucia reporter activity,RAW-Dual [1]; agonist: LPS (TLR4) 0.1 ug/mL,0.186
O=c1cc(-c2ccccc2)oc2cc(OC3OC(CO)C(O)C(O)C3O)c(O)c(O)c12 (configuration not stated) (library stock concentration (final ~1000-fold dilution): 10 mM),IRF Lucia reporter activity,RAW-Dual [1]; [4],0.862
same,IRF Lucia reporter activity,RAW-Dual [1]; agonist: LPS (TLR4) 0.1 ug/mL,0.849
